Data taken from PubChem BioAssay (EPA / NIEHS).
Where “and” joins values, the source holds several entries; their conditions need not be identical. Equal values may be shown once. Calls of active or inactive are those of the source. How the source made its calls: active means hit-call score of the fitted dose curve at least 0.9, where 1 is the maximum; inactive means score below 0.9.

What was measured:
[1] = BSK_4H_Eotaxin3: BioMAP Diversity Plus: 4H Assay for Eotaxin 3 Biomarker Activity (AID 2283000); settings: primary human endothelial cells (HUVEC); actives raise or lower the signal
Procedure, shortened: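 Chemicals were added to human umbilical vein endothelium cultures, and Eotaxin-3 was quantified by ELISA at 24 h. Values were derived by bidirectional fitting with DMSO serving as negative control and activity baseline.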

[2] = read-out: Interleukin-1 alpha (IL1a), IL1A (gene 3552); assay: BSK_BE3C_IL1a: BioMAP Diversity Plus: BE3C Assay for Interleukin-1 alpha (IL1a) Biomarker Activity (AID 2283016); settings: primary human bronchial epithelial cells; actives raise or lower the signal
Procedure, shortened: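 Measured in human lung primary bronchial epithelial cells: IL-1a by ELISA at 24 h after dosing, with bidirectional fitting against DMSO.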

[3] = read-out: Monocyte Chemoattractant Protein-1 (MCP1), CCL2 (gene 6347); assay: BSK_3C_MCP1: BioMAP Diversity Plus: 3C Assay for Monocyte Chemoattractant Protein-1 (MCP1) Biomarker Activity (AID 2283017); settings: primary human endothelial cells (HUVEC); actives raise or lower the signal
Procedure, shortened: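 ELISA read-out of MCP-1 from human umbilical vein endothelial cell cultures harvested 24 h post-dosing. Gain or loss of signal was fitted relative to DMSO.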

[4] = read-out: Monocyte Chemoattractant Protein-1 (MCP1), CCL2 (gene 6347); assay: BSK_4H_MCP1: BioMAP Diversity Plus: 4H Assay for Monocyte Chemoattractant Protein-1 (MCP1) Biomarker Activity (AID 2283018); settings: primary human endothelial cells (HUVEC); actives raise or lower the signal
Procedure, shortened: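 Primary human umbilical vein endothelium is exposed to chemical for 24 h before MCP-1 is assayed by ELISA. Concentration-response fitted bidirectionally relative to DMSO.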

[5] = read-out: Monokine induced gamma interferon (MIG), CXCL9 (gene 4283); assay: BSK_3C_MIG: BioMAP Diversity Plus: 3C Assay for Monokine induced gamma interferon (MIG) Biomarker Activity (AID 2283021); settings: primary human endothelial cells (HUVEC); actives raise or lower the signal
Procedure, shortened: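 ELISA-measured MIG in dosed HUVEC 3C cultures at 24 h, analysed by bidirectional fitting with DMSO defining baseline activity.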

[6] = BSK_3C_SRB: Viability Assessment in the BioMAP Diversity Plus: 3C Assay (AID 2283023); settings: primary human endothelial cells (HUVEC);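 further: fitted both ways against DMSO so a hit may be signal rise or drop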
Procedure, shortened: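 Absorbance at 560 nm of sulforhodamine B-stained (0.1%) total protein served as a cytotoxicity readout in human umbilical vein endothelial cells, 24 h after chemical treatment. Signal was fitted bidirectionally relative to DMSO.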

[7] = BSK_4H_SRB: Viability Assessment in the BioMAP Diversity Plus: 4H Assay (AID 2283027); settings: primary human endothelial cells (HUVEC);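 further: cells exposed to compound for 24 h before staining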
Procedure, shortened: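 Cytotoxicity readout: sulforhodamine B (0.1%) staining of total protein after 10% TCA fixation, measured at 560 nm in human umbilical vein endothelium at 24 h. DMSO set the baseline; fitting was bidirectional.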

[8] = read-out: Monokine induced gamma interferon (MIG), CXCL9 (gene 4283); assay: BSK_BE3C_MIG: BioMAP Diversity Plus: BE3C Assay for Monokine induced gamma interferon (MIG) Biomarker Activity (AID 2283035); settings: primary human bronchial epithelial cells; actives raise or lower the signal;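 further: MIG protein measured by ELISA in BE3C cultures after 24 h of dosing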
Procedure, shortened: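 hu bronchial epithelial 1° cells, 24 h cpd; MIG by ELISA; bidirectional fit, DMSO = baseline.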

[9] = read-out: Plasminogen activator inhibitor-1 (PAI1), SERPINE1 (gene 5054); assay: BSK_BE3C_PAI1: BioMAP Diversity Plus: BE3C Assay for Plasminogen activator inhibitor-1 (PAI1) Biomarker Activity (AID 2283037); settings: primary human bronchial epithelial cells; actives raise or lower the signal
Procedure, shortened: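 In this multiplexed primary-cell system, bronchial epithelial cells receive test chemical and are sampled at 24 h. PAI-1 is read by ELISA, with DMSO serving as negative control for bidirectional fitting.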

[10] = read-out: Urokinase-type plasminogen activator receptor (uPAR), PLAUR (gene 5329); assay: BSK_BE3C_uPAR: BioMAP Diversity Plus: BE3C Assay for Urokinase-type plasminogen activator receptor (uPAR) Biomarker Activity (AID 2283039); settings: primary human bronchial epithelial cells; actives raise or lower the signal;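 further: uPAR protein level measured by ELISA on the cells; cells exposed to compound for one day before measurement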
Procedure, shortened: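 Chemically treated human bronchial epithelial cells (lung primary) are assayed for uPAR by ELISA after 24 h, with data fitted in both directions using DMSO as negative control.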

[11] = read-out: Tissue plasminogen activator (tPA), PLAT (gene 5327); assay: BSK_BE3C_tPA: BioMAP Diversity Plus: BE3C Assay for Tissue plasminogen activator (tPA) Biomarker Activity (AID 2283041); settings: primary human bronchial epithelial cells; actives raise or lower the signal
Procedure, shortened: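 Using human lung primary bronchial epithelial cells, tPA was measured by ELISA 24 h after dosing; data fitted relative to DMSO.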

[12] = read-out: Interleukin-8 (IL8), CXCL8 (gene 3576); assay: BSK_CASM3C_IL8: BioMAP Diversity Plus: CASM3C Assay for Interleukin-8 (IL8) Biomarker Activity (AID 2283042); settings: primary human coronary artery smooth muscle cells; actives raise or lower the signal;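 further: IL-8 protein level quantified by ELISA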
[13] = read-out: Human Leukocyte Antigen - DR isotype (HLADR), HLA-DRA (gene 3122); assay: BSK_CASM3C_HLADR: BioMAP Diversity Plus: CASM3C Assay for Human Leukocyte Antigen - DR isotype (HLADR) Biomarker Activity (AID 2283043); settings: primary human coronary artery smooth muscle cells; actives raise or lower the signal;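 further: cell-surface HLA-DR protein level quantified by ELISA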
[14] = read-out: Macrophage colony-stimulating factor (MCSF), CSF1 (gene 1435); assay: BSK_CASM3C_MCSF: BioMAP Diversity Plus: CASM3C Assay for Macrophage colony-stimulating factor (MCSF) Biomarker Activity (AID 2283044); settings: primary human coronary artery smooth muscle cells; actives raise or lower the signal;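 further: M-CSF protein amount quantified by ELISA after 24 h exposure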
[15] = read-out: Low-density lipoprotein receptor (LDLR), LDLR (gene 3949); assay: BSK_CASM3C_LDLR: BioMAP Diversity Plus: CASM3C Assay for Low-density lipoprotein receptor (LDLR) Biomarker Activity (AID 2283045); settings: primary human coronary artery smooth muscle cells; actives raise or lower the signal;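 further: LDLR protein level on the cell surface quantified by ELISA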
[16] = read-out: Monocyte Chemoattractant Protein-1 (MCP1), CCL2 (gene 6347); assay: BSK_CASM3C_MCP1: BioMAP Diversity Plus: CASM3C Assay for Monocyte Chemoattractant Protein-1 (MCP1) Biomarker Activity (AID 2283046); settings: primary human coronary artery smooth muscle cells; actives raise or lower the signal;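 further: MCP-1 level quantified by ELISA 24 h after dosing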
[17] = BSK_CASM3C_Proliferation: Cell Proliferation Assessment in the BioMAP Diversity Plus: CASM3C Assay (AID 2283047); settings: primary human coronary artery smooth muscle cells;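 further: sub-confluent cells exposed 48 h before staining; fitted both ways against DMSO so gain or loss of cell number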
[18] = BSK_CASM3C_SRB: Viability Assessment in the BioMAP Diversity Plus: CASM3C Assay (AID 2283050); settings: primary human coronary artery smooth muscle cells;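 further: total protein by SRB staining as cytotoxicity measure in parallel cultures; cells exposed to compound for 24 h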
[19] = read-out: Interleukin-8 (IL8), CXCL8 (gene 3576); assay: BSK_hDFCGF_IL8: BioMAP Diversity Plus: hDFCGF Assay for Interleukin-8 (IL8) Biomarker Activity (AID 2283058); settings: primary human foreskin fibroblasts; actives raise or lower the signal
Procedure, shortened: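 Cells used are human skin primary fibroblasts. Chemical is added, cultures run 24 h, then IL-8 is quantified by ELISA, and gain or loss versus DMSO control is fitted in both directions.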

[20] = BSK_hDFCGF_Proliferation: Cell Proliferation Assessment in the BioMAP Diversity Plus: hDFCGF Assay (AID 2283059); settings: primary human foreskin fibroblasts;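 further: curves fitted for both rise and fall of signal versus DMSO baseline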
Procedure, shortened: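 Steps: dose primary human dermal fibroblasts (foreskin); […] fix in 10% TCA; stain with 0.1% SRB; read 560 nm; fit gain or loss of signal against DMSO.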

Measured: AC50

O=C(C(=O)c1ccccc1)c1ccccc1
inactive: [1] | [2] | [3] | [4] | [5] | [7] | [8] | [9] | [10] | [11] | [12] | [13] | [14] | [15] | [16] | [17] | [18] | [19] | [20]
active: [6] 0.194 µM

COC(=O)/C=C\C(=O)OC
inactive: [1] | [2] | [3] | [4] | [5] | [6] | [7] | [8] | [9] | [10] | [11] | [12] | [14] | [15] | [16] | [17] | [18] | [19] | [20]
active: [13] 5.11 µM

CN(C)Cc1cc(C(C)(C)C)c(O)c(C(C)(C)C)c1
active: [20] 23.9 µM and 24.5 µM
inactive: [1] | [2] | [3] | [4] | [5] | [6] | [7] | [8] | [9] | [10] | [11] | [12] | [13] | [14] | [15] | [16] | [17] | [18] | [19]

Sc1nc2ccccc2s1
inactive: [3] | [4] | [5] | [6] | [7] | [8] | [9] | [10] | [11] | [12] | [13] | [14] | [15] | [16] | [17] | [18] | [19] | [20]
active: [1] 3.97 µM | [2] 0.0847 µM

CCC[Si](OC(C)=O)(OC(C)=O)OC(C)=O
inactive: [1] | [2] | [3] | [4] | [5] | [6] | [7] | [8] | [9] | [10] | [11] | [12] | [13] | [14] | [15] | [16] | [17] | [18] | [19] | [20]

COc1cc(CNC(=O)CCCC/C=C/C(C)C)ccc1O
active: [13] 16.8 µM and 5.89 µM | [20] 1.26 µM and 1.37 µM
inactive: [1] | [2] | [3] | [4] | [5] | [6] | [7] | [8] | [9] | [10] | [11] | [12] | [14] | [15] | [16] | [17] | [18] | [19]

CCCCCCCCCC/C=C/C1CC(=O)OC1=O (stereo not given)
inactive: [1] | [3] | [4] | [5] | [6] | [7] | [8] | [10] | [12] | [13] | [14] | [15] | [16] | [17] | [18] | [19] | [20]
active: [2] 20 µM | [9] 20 µM | [11] 14.5 µM

CC[N+](CC)(CC(=O)Nc1c(C)cccc1C)Cc1ccccc1
inactive: [1] | [2] | [3] | [4] | [5] | [6] | [7] | [8] | [9] | [10] | [11] | [12] | [13] | [14] | [15] | [16] | [17] | [18] | [19] | [20]
